Data taken from article PMC7826789 (International Journal of Molecular Sciences, 2021).

System: AURKC

Row | Compound | Kinases covered
1 | CN(C)CCNC(=O)Nc1ccc(N(C)c2ccnc(Nc3ccc(CS(C)(=O)=O)cc3)n2)cc1.Cl [GW830900A] | AURKC
2 | CCn1cc(-c2ccnc3[nH]c(-c4cccc(CN(C)C)c4)cc23)c(-c2ccc(NC(=O)N(C)C)cc2)n1 [GSK1070916] | AURKC
3 | COc1cccc(-c2c[nH]c3c(N/N=C/c4ccncc4)ncnc23)c1 [GW814408X] | AURKC
4 | CN1CCN(C(=O)c2ccc(NC(=O)Nc3ccc(N(C)c4ccnc(Nc5ccc(CS(C)(=O)=O)cc5)n4)cc3)cc2)CC1.Cl [GW830263A] | AURKC

System: BLK

Row | Compound | Kinases covered
5 | COc1cc2ncnc(Nc3cccc(Cl)c3F)c2cc1O[C@H]1CC[C@@]2(CC1)NCCNC2=O [BI00113608] | BLK
6 | Cc1ccc(C(=O)Nc2ccc(Nc3ccnc4cc(-c5ccccn5)ccc34)cc2O)cc1 [GW440146] | BLK
7 | COc1cc2ncnc(Nc3cccc(Cl)c3F)c2cc1O[C@H]1CC[C@H]([C@@H]2NCCNC2=O)CC1 [BI00133844] | BLK
